From PubChem BioAssay AID624388 (National Center for Advancing Translational Sciences (NCATS), 2012)
Activity calls are given as the source filed them. Calls come from the whole dose curve; as a rule, active = well fitted curve in the direction sought with a large enough effect; inactive = no such curve, though single readings can be large or run the other way.

target: Pyruvate kinase PKLR (Homo sapiens) (UniProt P30613); assay: qHTS for Activators of Human Muscle Isoform 2 Pyruvate Kinase (PK): Extended Characterization using Reticulocyte PK Probe 2; details: purified hPK-R, ATP production, Kinase-Glo luminescence; series mostly up to 58 µM
Text: Human pyruvate kinase reticulocyte (hPK-R) enzyme was supplied as a highly purified (>95% pure) preparation from Structural Genomics Consortium in Toronto (Ontario, Canada) and assayed for its ability to generate ATP from ADP using phosphoenolpyruvate (PEP) as a substrate. ATP generation was detected in a coupled reaction by luciferase-mediated luminescence, an ATP-dependent process. Pyruvate kinase substrates, PEP and ADP, were present in the assay at Km and approximately 10-fold below Km respectively. The enzyme was assayed at an intermediate level of activity to screen for both inhibitors and activators. NIH Chemical Genomics Center [NCGC] NIH Molecular Libraries Probe Centers Network [MLPCN] MLPCN Grant: MH085679 Assay Submitter (PI): Matthew G. Vander Heiden, Harvard Medical School
Three uL of substrate mix (at r.t.) in assay buffer (50 mM Imidazole pH7.2, 50 mM KCl, 7 mM MgCl2, 0.01% Tween 20, 0.05% BSA) was dispensed into white solid bottom 1,536 well microtiter plates so that the final concentrations of substrates in the assay were 0.1 mM ADP and 0.5 mM PEP. 23 nL of compound were delivered by a pin tool and 1 uL of enzyme mix (final concentration of 0.1 nM) in assay buffer (4 degree Celsius) was added. Plates were incubated at room temperature for 1 hour. Two uL of detection mix (Kinase-Glo, Promega; at 4 degree Celsius protected from light) was added and luminescence read by a ViewLux (Perkin Elmer) at 1 second exposure/plate. Data were normalized to the uninhibited (row 31). Additionally, a no enzyme and 5-fold enzyme control was dispensed in row 32, split equally between the two conditions.

Chain of Pyruvate kinase PKLR (Homo sapiens) (P30613 whole entry, looked up, canonical isoform): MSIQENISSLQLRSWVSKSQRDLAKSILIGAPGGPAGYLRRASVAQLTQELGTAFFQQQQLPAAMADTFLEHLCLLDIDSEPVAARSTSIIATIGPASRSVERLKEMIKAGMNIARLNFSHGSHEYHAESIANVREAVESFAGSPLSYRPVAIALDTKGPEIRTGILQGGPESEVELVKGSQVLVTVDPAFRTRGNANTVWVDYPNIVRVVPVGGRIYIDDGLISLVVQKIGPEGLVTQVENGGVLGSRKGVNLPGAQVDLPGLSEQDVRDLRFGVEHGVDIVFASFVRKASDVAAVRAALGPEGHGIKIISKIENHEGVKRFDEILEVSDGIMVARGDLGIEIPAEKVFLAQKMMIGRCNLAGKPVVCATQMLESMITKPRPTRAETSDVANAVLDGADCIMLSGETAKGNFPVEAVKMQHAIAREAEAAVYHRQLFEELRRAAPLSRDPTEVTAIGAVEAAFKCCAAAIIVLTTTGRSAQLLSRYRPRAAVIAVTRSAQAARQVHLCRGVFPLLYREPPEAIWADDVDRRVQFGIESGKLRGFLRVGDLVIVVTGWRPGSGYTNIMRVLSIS

outcome, inactive:
Nc1cccc(S(=O)(=O)N2CCCN(S(=O)(=O)c3ccc4c(c3)OCCO4)CC2)c1
COc1cccc(Cn2ncc3c4sc(S(C)=O)cc4n(C)c3c2=O)c1 (centres undefined)
O=S(=O)(c1ccc2c(c1)OCCO2)N1CCN(S(=O)(=O)c2c(F)cccc2F)CC1
Cc1ccc(NS(=O)(=O)c2ccc3c(c2)CCC(=O)N3)cc1C
